Laboratory results: the supplement of paper PMC12632987

T1: USP38, Q8NB14
T1 chain: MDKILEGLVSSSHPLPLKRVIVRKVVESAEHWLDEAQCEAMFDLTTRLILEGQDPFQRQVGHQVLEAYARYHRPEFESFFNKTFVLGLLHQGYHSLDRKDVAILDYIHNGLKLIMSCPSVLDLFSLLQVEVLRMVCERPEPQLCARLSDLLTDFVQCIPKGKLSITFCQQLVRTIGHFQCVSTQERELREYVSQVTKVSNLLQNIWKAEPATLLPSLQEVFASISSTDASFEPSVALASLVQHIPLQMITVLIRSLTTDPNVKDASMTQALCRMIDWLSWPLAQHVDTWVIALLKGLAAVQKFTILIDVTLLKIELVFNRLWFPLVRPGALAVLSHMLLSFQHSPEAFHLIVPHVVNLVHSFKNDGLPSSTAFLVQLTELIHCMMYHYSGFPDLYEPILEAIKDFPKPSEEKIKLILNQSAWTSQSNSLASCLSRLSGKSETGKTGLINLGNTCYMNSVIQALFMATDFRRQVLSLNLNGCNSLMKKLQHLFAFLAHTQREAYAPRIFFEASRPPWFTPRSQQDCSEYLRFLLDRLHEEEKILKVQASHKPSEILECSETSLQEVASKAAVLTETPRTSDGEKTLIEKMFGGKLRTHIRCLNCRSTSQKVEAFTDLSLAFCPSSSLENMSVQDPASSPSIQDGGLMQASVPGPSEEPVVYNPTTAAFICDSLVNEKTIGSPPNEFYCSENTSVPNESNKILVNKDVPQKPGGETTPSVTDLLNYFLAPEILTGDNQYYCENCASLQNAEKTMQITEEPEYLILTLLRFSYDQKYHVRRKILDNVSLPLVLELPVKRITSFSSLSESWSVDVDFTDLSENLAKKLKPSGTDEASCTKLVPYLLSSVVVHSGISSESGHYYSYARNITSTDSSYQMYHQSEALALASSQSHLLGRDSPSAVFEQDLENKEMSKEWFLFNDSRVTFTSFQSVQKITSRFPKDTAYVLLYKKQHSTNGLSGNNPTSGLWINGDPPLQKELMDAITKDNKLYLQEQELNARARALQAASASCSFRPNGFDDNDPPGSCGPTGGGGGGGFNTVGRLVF


What was measured:
UCHL1, P09936 = assay: median log2 fold change of GCK-ALFA target abundance (FLAG IP / Myc IP barcode read proportion) (log2 ratio); each designed protein is fused to an ALFA-tag nanobody in HEK293 cells to bring the named protein to FLAG-tagged glucokinase (GCK); Myc marks an untargeted standard; higher = target protein stabilised (more abundant); conditions: target protein: 3xFLAG-MCP-GCK-ALFA reporter; HEK293 landing pad (RPLP)
In short: (§1)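 The readout is target abundance, the per-binder median log2 ratio of FLAG to Myc barcode read proportions. It came from HEK293 landing-pad cells carrying a recombined ALFA-nanobody-fused binder library, induced with 2 μg mL^−1 doxycycline and transfected with a plasmid for a FLAG-tagged target and a Myc-tagged standard. After 48 h, lysates were immunoprecipitated with anti-FLAG and anti-Myc, and circular RNA barcodes were reverse transcribed, amplified and sequenced. Each barcode needed a proportion of at least 10^−7 in both replicates and each binder at least 3 barcodes per replicate, a pseudocount of 10^−6 was added, and the replicates were pooled.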

USP38, Q8NB14 = target: T1, USP38, Q8NB14; assay: as above; conditions: target protein: 3xFLAG-MCP-GCK-ALFA reporter; HEK293 landing pad (RPLP)
In short: as §1

Chain of UCHL1, P09936 (P09936 whole entry, looked up, the tested form may be a part): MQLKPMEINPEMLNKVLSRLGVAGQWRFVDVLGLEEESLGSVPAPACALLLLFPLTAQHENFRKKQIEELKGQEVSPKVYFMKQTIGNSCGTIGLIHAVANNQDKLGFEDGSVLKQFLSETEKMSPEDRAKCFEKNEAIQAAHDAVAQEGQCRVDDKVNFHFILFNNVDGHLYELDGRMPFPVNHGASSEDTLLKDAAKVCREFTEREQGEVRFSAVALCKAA

| Binder | median log2 fold change (UCHL1, P09936) | median log2 fold change (USP38, Q8NB14) |
| --- | --- | --- |
| uchl1_2_7572 (protein) KTVFVGVKVTLTAYDEKTGKTYKSTRTLIFTESALEAAAKEIEELALNFQDAVGVPVKVDVHVVSTDEEVLKRLKELLEKMAKKLAKKGIEVNISGEVVK | -0.571 |  |
| uchl1_89_7584 (protein) EEARRAAARERLRRVLAATRERLEALMAKWGVADPEAVAALEELFRHAELAIEDPERAEEALAKAEEAAKRLLALAPEERRADVRMATGRLLNRLLGYVA | -0.114 |  |
| uchl1_89_7587 (protein) EEARREAARARLERVLAKTRARLEALLARMGAPDPAMVAALDALFDAARTALADPATAEAALAEAEAAARRLVELAPEEVKASVRLATGRLVIALRGYLA | -0.0889 |  |
| usp_38_diff_out_10_51_1 (protein) SVEEAKKRIEELMKEVEEVFKTGSDGEILRKSLNALNELTEIAKEYPEVKEEVIEAMVRIVELTKPNPELYEDMTFAARFKAATVSDEVAEKVREKIAAL |  | 0.235 |
| uchl1_89_7595 (protein) AAERAAAARARLRRVLAATRAELDRLVARMGERDPELLAALEAFFAAAEAALADPSTAAAALAAAEAAAKRAVELAPERYRASFRLALGRLLNALRGYVA | -0.1 |  |
| uchl1_89_7591 (protein) EAERLERARAHLREVLARTRERVEAIIARLGEPDPALVAARERVFAAAERAIADPARAAEYVAEAEAAARELVALAPPEFRSDFRMALGRLINRLLGYAA | 0.0711 |  |
| uchl1_89_7576 (protein) AEARAQAARARLRAVLAATRAEVERLLARLGEVDPALRAAFDAFFAAAEAAIADPSTAAAALAAAEAAARRLVELAPPEYRASFRLATGRLLNLLRGYAA | -0.0383 |  |
| uchl1_89_7578 (protein) EAARLAAARARLRRVLAATRAEVERLLARLGEVPPELRAAFDAFFAAAEAAIADPSTAAEALAAAEAAARRLVELAPPEYRASFRLATGRLLNALRGYAA | 0.184 |  |
| uchl1_89_7583 (protein) EEEREAAARARLRAILAATRAALERLIARWGVRDPEAQAALDALFANAERAIADPSTAAEALAKAEEAARRLLALAPPEKRADVRLATGRLLNALLGYVA | -0.0264 |  |
| uchl1_89_7577 (protein) EEERLEAARERLRRILARTRAEVERLLARLGEVPPELRAALDAFFAAAEAAIADPSTAEAALAEAEAAARRLVELAPPEYRASFRLALGRLVNALLGYAA | 0.111 |  |
| uchl1_89_7586 (protein) EEERLAAARARLRRILAATRAELERLIASLGVRDPALEAALAAFFAHARRAIEDPATAEEALAAAEAAARELLALAPPEKRADFRLATGRLLNALLGYRA | 0.158 |  |
| usp_38_diff_out_11_94_49 (protein) DEEIETNLFLMRYQFSQIVDLALTIDRETAAKVLRLANEAMEILKSGGPLEEVNKKLEEIKKVFNEAAAKSKENTEKLTAEANALLEKAKEYAEKAIKLR |  | 0.33 |
| uchl1_89_7589 (protein) AAAREAAARARLEAVLAKTRAELERLLARLGAPDPEMVAALEALFDAARRALADPETAEAALAETEAAARRLVELAPEEVRASVRLAVGRLVIALEGYRA | 0.16 |  |
| uchl1_89_7590 (protein) EEAKAKAARARLERVLAATEAALRRLLARLGAPDPALVAALDALLAAARAALADPATAAAHLAAAEAAARRLVELAPPEVRASVRLATGRLVNALRGYVA | -0.00562 |  |
| uchl1_2_7573 (protein) KTVFVGIKVTLEAYDEKTGKTYRSTRTLIFTEEALEKAAEEVKELALNFKDAVGVPVTVNVHIVSTDEEVLERLKKLLEEMAKELAKEGITVNISGEVVK | -0.366 |  |
| uchl1_89_7581 (protein) EAARLERAKAKLRAVLAATRAALDRLIARLGEPDPALVAARDALFAAAEAAIADPARAAEYLARAEAAARRLVELAPPERRASFRLAAGRLVNTLLGFAA | -0.302 |  |

| Binder | median log2 fold change (UCHL1, P09936) | median log2 fold change (USP38, Q8NB14) |
| --- | --- | --- |
| usp_38_diff_out_13_133_50 (protein) SMEEEEKKEALKKFEELIKEAREAIEKAKKALEEGDLDKAWEYLGKAAGLLMEARELRTRELRDDPELYKEAKKKLEEVEKELNEVIDKVVEAEEKAFLA |  | 0.322 |
| uchl1_89_7582 (protein) EEERLARAREHLRRVLAKTRAALDRLIARLGEPDPELVAAHEELLAAAEAAIADPERAEEYLAKAEEAAVRLVELAPPERRASFRLAVGRLINTLLGYAA | -0.405 |  |
| uchl1_89_7580 (protein) EEERLRRARERLRRVLEATRAEVERLIARLGEPDPALVAAAEELFAAAEAALEDPERAAEYLARAEAAARRLVELAPPERRASFRLAVGRLVNTLLGYAA | 0.043 |  |
| uchl1_89_7594 (protein) EEERLAAARAYLRRVLAETRARVEAILARLGRPDPALVAAAEAIFEAAELAIEEPERAEEYVARAEEAARQLVELAPPEYRADFRMALGRLINRLRGYAA | 0.173 |  |
| usp_38_diff_out_10_51_3 (protein) SREEEAERLLEEMEELVEKIKTSDLKTATAYFYQLINLTARLEALDPSYAERALELLKEAAKELLEKGGDKEDIIFALRFKAAATGSKVLEKAAEYVEKL |  | 0.18 |
| uchl1_89_7596 (protein) EEERRAAARARLRRVLAATRAKLEELIARMGERDPELLAELEAFFAAAEAALEDPETAEAALAAAEEHAVRAVELAPEEYRASFRLALGRLLNALLGYVA | -0.537 |  |
| uchl1_89_7593 (protein) EEARLAAARAKLREVLARTRAAVEAILARLGEPRPELVALLDAIFEAAEKAIADPAKAEEYVEKAEAAAREFVELAPEEFRSDFRMALGRLINRLLGYAA | 0.0394 |  |
| uchl1_89_7574 (protein) DPRLDPATAARLRAIAERTEAALRRILTKAGVPQATIDAFLALVRAAADTTIADRAAAPAQLAALEAALRALTARVDPATAANVRLAMGPLLRLLEGVAQ | -0.0395 |  |
| uchl1_89_7575 (protein) EAARREAARARLRRILAATEARVAALLARLGEVPPELAAARDAFFAAARAAIDDPATAAAALAAAEAAARRLVELAPPEYRASFRLATGRLLNALRGWAA | 0.127 |  |
| uchl1_2_7571 (protein) ETVFVGVLVTLRARDAETGKEYRSRRTFIFTEDSIEALAEEIRELALAFQADVGVPVTVDIHIYSTKKEVVEKTKKVLEEMAKELAKEGITVNITGTVVK | -0.528 |  |
| uchl1_89_7592 (protein) DAARLAAARARLRRVLERTRARVEAIIARLGRPDPAMVAAAEAVFAAAERAIADPARAAEWVARAEAAARELVALAPPEYRSDFRMALGRLVNALLGYAA | -0.157 |  |
| usp_38_diff_out_10_51_2 (protein) SVEEAREEIEELLEEVEEVFKTGSLDEQLRAGLNALNRLREIALEYPEVEEEVIEAMVRIVELAKPNPELYEDMKFAARFKAATVNDEVAERVRERIDAL |  | 0.0864 |
| usp_38_diff_out_13_133_52 (protein) AEEEEELKRRKEEFDKLIAEARKAIKDAKAALAAGDLDAAWAAAGKAAGLLMKAREHRTEKLRDDPELYEEAKKKLDEVEKELNEVIDAIVAAERERFLA |  | 0.302 |
| uchl1_89_7588 (protein) EEERRRAARERLERVLAATRARLEALLARLGEPDPALVAALEALFAAARRALEDPATAAEALAAAEAAARRLVELAPPEVRASVRLAVGRLVNRLRGYVA | -0.164 |  |
| uchl1_89_7579 (protein) EEERLARARERLRRVLAATRAELARLEARIGEVSPELAAARDALFAAAEAAIADPALAAAQLEAAEAAARRLVALTPPELRASVRLATGRLLNRLLGYAA | -0.16 |  |
| usp_38_diff_out_13_133_51 (protein) AAKEEALAAAQARFDALLADAQAAIDAAEAALAAGDLDAAWAAVGRAAGLLREAREHRTRELRDDPAAYAAAQARLDAVEKRLNAVIDRVAAAERARFLA |  | 0.142 |
